Screening results: PubChem, National Center for Advancing Translational Sciences (NCATS)
An excerpt weighted towards active compounds, which were near 11% of everything screened.
IL-1B inflam inh = qHTS for Inhibitors of Inflammasome Signaling: IL-1-beta AlphaLISA Primary Screen; THP-1 LPS/ATP IL-1B secretion, AlphaLISA, 16 h; stronger effect = lower value; AID 743279, 2014; actives 4.7% (n = 360,000); activity change, % at 57.5 µM; in the data active means activity change below about -50%; inconclusive means mostly about -30% to -49%; further: on the % scale 0 is the no-effect control and ±100 the full control effect
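THP-1 cells pretreated 1 hr with compounds (up to 57.5 uM final), then stimulated with LPS (250 ng/mL final) plus ATP (1.25 mM final); secreted IL-1B measured by AlphaLISA after 16 hr, decreased signal indicating inhibition.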
MCF10A rereplic = A quantitative high throughput screen for small molecules that induce DNA re-replication in MCF 10a normal breast cells | MCF 10A DNA re-replication, Hoechst nuclear intensity, 48 h | Potency, µM (titrated, usually from 46.1 µM), inactives show at the highest dose activity, positive = re-replication, usual class: activators | actives 2.9% (n = 350,000); further: potency means the concentration at half of the fitted maximal effect; % of control where 0% means no effect; nearly all actives have a fitted effect of over 50% in size
RORg inh = qHTS for inhibitors of ROR gamma transcriptional activity. AID 2551, 2010. Potency, µM (titrated, usually from 53.6 µM), without a hit: at the highest dose activity change, negative = inhibition, actives largely listed as inhibitors. Drosophila S2 Gal4-RORgamma UAS-luciferase reporter, 20 h. Nuclear receptor ROR-gamma (Mus musculus), P51450. actives 5.4% (n = 310,000); further: potency means the concentration at half of the fitted maximal effect; on the % scale 0 is the no-effect control and ±100 the full control effect; nearly all actives have a fitted effect of over 60% in size
Target sequence (P51450 whole entry, looked up, the tested form may be a part): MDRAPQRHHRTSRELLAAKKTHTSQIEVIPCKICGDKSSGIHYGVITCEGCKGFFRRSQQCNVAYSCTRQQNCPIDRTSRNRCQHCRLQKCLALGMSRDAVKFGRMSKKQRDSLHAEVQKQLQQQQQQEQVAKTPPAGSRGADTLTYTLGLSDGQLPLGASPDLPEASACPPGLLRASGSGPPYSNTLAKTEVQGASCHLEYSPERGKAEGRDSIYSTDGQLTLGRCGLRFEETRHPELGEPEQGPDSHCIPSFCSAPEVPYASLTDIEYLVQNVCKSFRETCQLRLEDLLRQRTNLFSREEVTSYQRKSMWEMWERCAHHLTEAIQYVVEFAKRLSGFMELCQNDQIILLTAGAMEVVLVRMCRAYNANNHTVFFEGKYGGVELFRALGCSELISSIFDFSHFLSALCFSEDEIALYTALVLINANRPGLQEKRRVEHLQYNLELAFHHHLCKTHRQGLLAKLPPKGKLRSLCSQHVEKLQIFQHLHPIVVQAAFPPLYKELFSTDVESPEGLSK
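A Gal4/UAS one-hybrid system in insect cells: metallothionein-promoter Gal4–ROR gamma fusion plus Photinus luciferase reporter. Copper sulfate 700 uM final, 20 hr ambient incubation, luminescent detection after 10 min with reagent.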
SW480 rereplic = A quantitative high throughput screen for small molecules that induce DNA re-replication in SW480 colon adenocarcinoma cells; SW480 DNA re-replication, Hoechst DNA content imaging, 48 h; Potency, µM (top dose mostly 46.1 µM), inactives show at the top dose re-replication activation, actives largely listed as activators; actives 1.8% (n = 340,000); AID 624297, 2012; further: potency means the concentration at half of the fitted maximal effect; % of control where 0% means no effect; nearly all actives have a fitted effect of over 55% in size
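SW480 cells exposed to compounds for 48 hr at 37 C, 5% CO2, then Hoechst-stained 40 min. Nuclear DNA content imaged by fluorescence scanning (405 nm excitation, 500-530 nm emission); re-replication scored as increased high-intensity nuclei.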
Gal4-VP16 FLuc = VP16 counterscreen qHTS for inhibitors of ROR gamma transcriptional activity; AID 2546, 2010; Drosophila S2 Gal4-VP16 UAS-luciferase, luminescence, 20 h; Potency, µM (series often up to 53.6 µM), inactives show top-dose activity, negative = inhibition, hits mostly inhibitors; actives 3.5% (n = 310,000);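 further: Gal4-VP16 expression switched on by copper sulfate through the metallothionein promoter; potency means the concentration at half of the fitted maximal effect; on the % scale 0 is the no-effect control and ±100 the full control effect; nearly all actives have a fitted effect of over 50% in size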
The depositor's hits bear a star; [ ] = dose if it differs, or a comment. Unless noted, the call rests on the fitted dose curve; in most records, active means well fitted curve in the direction sought with a large enough effect; inconclusive means small, poorly fitted or top-dose-only effect, or another doubt; inactive means no such curve, though single readings can be large; an effect the other way counts as inactive or inconclusive.

COc1ccc(N2CCN(C(=S)Nc3cccc(C)c3)CC2)cc1 was read as IL-1B inflam inh 3, MCF10A rereplic -9%, RORg inh inconclusive, SW480 rereplic 0% and Gal4-VP16 FLuc -2%.
For CC(=O)c1ccc(NC(=O)c2cc(CC(C)C)nc3ccccc23)cc1 the results were IL-1B inflam inh -22, MCF10A rereplic 0.82µM*, RORg inh inconclusive, SW480 rereplic -2% and Gal4-VP16 FLuc 8%.
For Cc1ccc(NC(=O)[C@H](NC(=O)[C@@H]2Cc3ccccc3CN2)c2ccccc2)cc1 the results were IL-1B inflam inh -12, MCF10A rereplic 0%, RORg inh 15%, SW480 rereplic -33% and Gal4-VP16 FLuc -12%.
For CCOC(=O)C1=CCN(S(=O)(=O)c2ccc(F)cc2)C1c1cccc(F)c1 (configuration not stated) the results were IL-1B inflam inh 1.
`CCOC(=O)C1CCN(CCC(=O)Nc2ccc(Br)c(C)c2)CC1` gave IL-1B inflam inh 8, MCF10A rereplic inconclusive, RORg inh -25%, SW480 rereplic -2% and Gal4-VP16 FLuc -1%.
O=C(NNC1=C(C(=O)C(F)(F)F)CCC1)c1ccc(Cl)cc1 was read as IL-1B inflam inh 82, MCF10A rereplic -4%, RORg inh 11µM*, SW480 rereplic 2% and Gal4-VP16 FLuc inconclusive.
`NC(Cc1ccccc1)C(O)c1ccco1` (configuration not stated) gave RORg inh -8% and Gal4-VP16 FLuc 0%.
Clc1ccccc1OCc1nnc(-c2ccccc2Br)o1 was read as IL-1B inflam inh inconclusive, MCF10A rereplic -3%, RORg inh -19%, SW480 rereplic -1% and Gal4-VP16 FLuc inconclusive.
`CCNCC(=O)N1c2ccccc2CCc2ccc(NC(C)=O)cc21` gave IL-1B inflam inh 2, MCF10A rereplic 6%, RORg inh -12%, SW480 rereplic -7% and Gal4-VP16 FLuc -1%.
CN(CC(O)CON=C1c2ccccc2-c2ccccc21)S(=O)(=O)c1ccc(Br)cc1 (configuration not stated) was read as IL-1B inflam inh inconclusive, MCF10A rereplic 16µM*, RORg inh 29%, SW480 rereplic inconclusive and Gal4-VP16 FLuc inconclusive.
`COCCCN(Cc1cc(OC)c(OC)c(OC)c1)C(=S)Nc1cccc(SC)c1` gave IL-1B inflam inh 6.
`N/C(=N\NC(=O)c1sccc1OCc1ccc(Cl)cc1Cl)c1ccccn1` gave IL-1B inflam inh 57, MCF10A rereplic inconclusive, RORg inh 2.2µM*, SW480 rereplic 7% and Gal4-VP16 FLuc 5.6µM*.
Cc1ccc(C2(O)CN(c3ccccc3)C3=[N+]2CCS3)cc1 (configuration not stated) was read as IL-1B inflam inh -76*, MCF10A rereplic 5%, RORg inh inconclusive, SW480 rereplic 8% and Gal4-VP16 FLuc 3%.
`O=C(Nc1ccc(Cl)cc1)OCCN1CCN(Cc2ccccc2)CCC1=O` gave RORg inh inconclusive and Gal4-VP16 FLuc 2%.
Screening COc1ccc(-c2cc(C(=O)N/N=C/c3ccc(OC)c(COCC(F)(F)C(F)F)c3)c3ccccc3n2)c(OC)c1 returned IL-1B inflam inh -9, MCF10A rereplic 23µM*, RORg inh -5%, SW480 rereplic 17% and Gal4-VP16 FLuc -1%.
Screening Cc1cccnc1Oc1ncccc1N returned IL-1B inflam inh 1, MCF10A rereplic 2% and SW480 rereplic -8%.
`O=C(NC(=S)Nc1cc([N+](=O)[O-])ccc1O)c1ccc2c(c1)OCO2` gave IL-1B inflam inh -10, MCF10A rereplic 13µM*, RORg inh 4µM*, SW480 rereplic inconclusive and Gal4-VP16 FLuc 2.8µM*.
